Among all 64,000 compounds or so, about 55 (0.09%) were called active. A selection follows. Unmarked numbers belong to inactive results. The rule behind the calls is not given here.

By inhibition is commonly meant the drop in the measured response relative to a control, in per cent.

Chain of Alkaline phosphatase, tissue-nonspecific isozyme (Homo sapiens) (P05186 whole entry, looked up): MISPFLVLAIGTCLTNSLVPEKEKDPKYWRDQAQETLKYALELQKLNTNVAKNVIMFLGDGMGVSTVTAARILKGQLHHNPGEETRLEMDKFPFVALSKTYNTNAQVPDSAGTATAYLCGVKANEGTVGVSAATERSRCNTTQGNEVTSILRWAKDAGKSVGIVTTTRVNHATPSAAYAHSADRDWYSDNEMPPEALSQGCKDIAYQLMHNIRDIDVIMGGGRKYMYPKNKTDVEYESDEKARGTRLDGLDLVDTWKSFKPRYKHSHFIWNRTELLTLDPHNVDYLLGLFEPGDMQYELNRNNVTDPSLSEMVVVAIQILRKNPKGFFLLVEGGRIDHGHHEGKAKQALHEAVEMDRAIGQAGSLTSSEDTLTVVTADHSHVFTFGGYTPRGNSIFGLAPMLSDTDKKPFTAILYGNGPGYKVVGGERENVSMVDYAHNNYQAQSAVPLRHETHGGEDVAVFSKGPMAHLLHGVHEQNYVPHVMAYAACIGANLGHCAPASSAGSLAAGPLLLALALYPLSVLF

The experiment concerns the target Alkaline phosphatase, tissue-nonspecific isozyme (Homo sapiens) (UniProt P05186). Kind of experiment: human TNAP enzyme inhibitors, biochemical, luminescent (AID 518).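 Note: plate controls were vehicle for no effect and reference inhibitor for full effect.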 Particulars: purified TNAP enzyme, luminescent substrate readout; at 20 µM; stronger effect = higher value.
As to `CN(c1cccc(NC(=O)c2ccccc2N(C)S(C)(=O)=O)c1)S(C)(=O)=O`, the inhibition was 14.3%. On to `O=C(NCCCN1CCCC1)C1CCC(=O)N1C1CCCCC1` (stereo unspecified), for which the inhibition is 7.6%. Turning to `N#Cc1ccc(Sc2nc3ccccc3[nH]2)cc1C#N`, the inhibition was 0.3%. On to `CC(C)Sc1nnc(NC(=O)C2CC2)s1`, for which the inhibition was -0.5%.

For the compound `O=C(Nc1cccnc1)c1c(O)c2cccc3c2n(c1=O)CC3`, the inhibition was 5.4%.

With `COc1ccc(CN2CCC(C(=O)N(C)CCc3ccc(OC)c(OC)c3)CC2)c(OC)c1`, the inhibition was 14%. In the case of `O=C(NC1CCCCC1)c1ccc(Br)o1`, the inhibition was 9%.

Turning to `CC12CN3CC(C)(CN(C1)C3c1ccccc1Cl)C2O` (stereo unspecified), the inhibition was 3.8%. Under `O=C(NCCc1csc(-c2ccccc2)n1)c1cccs1` stands 9.4%; under `Cc1cc(NC(=O)c2cccc(S(=O)(=O)N3CCCCCC3)c2)n(-c2ccccn2)n1`, -5.7%; under `CCOC(=O)C1CCN(C(=O)COC(=O)CCOc2ccc(C)cc2)CC1`, 7.4%. For the compound `CCOc1ccc(C(=O)CN2CCN(S(=O)(=O)c3ccc(Cl)cc3)CC2)cc1`, the inhibition is 4.9%.

For the compound `COc1ccc(C(C)=O)cc1CSc1nnc(C)s1`, the inhibition is 7%. Regarding `CC(=O)c1cccc(NC(=O)c2cccc(S(=O)(=O)N(C)C)c2)c1`, the inhibition was 6.3%. The value for `c1ccc2c(c1)CNc1ccccc1C2` was 5%. The value for `COc1ccc(-n2nnc3c(SCC(=O)NCc4ccco4)ncnc32)cc1` was 11.9%; that for `COc1cccc(NC(=O)c2ccc3c(c2)N(CC(=O)N2CCCCC2)C(=O)C(C)(C)O3)c1` was 1.3%.

In the case of `COc1ccc(Nc2nc(N)nc(SCc3nnc(C)s3)n2)cc1`, the inhibition was -0.5%. The value for `COc1ccccc1N1CCN(C(=O)CSc2nnc3n2C(C)(C)Cc2ccccc2-3)CC1` was 10.5%; that for `CC1=C(c2ccc(Cl)cc2)[N+](=O)C(C)(C)N1[O-]` was 20.3%.

Regarding `Cc1ccc(C(C(=O)NC2CCCCC2)N(CC2CCCO2)C(=O)CNC(=O)c2ccco2)cc1` (stereo unspecified), the inhibition is 2.7%. Consider `CC(OC(=O)CNC(=O)c1ccc2c(c1)OCO2)C(=O)NCCC1=CCCCC1` (stereo unspecified), for which the inhibition was 8.9%.

Take `CN(C)c1ccc(C(C(=O)NC(C)(C)C)N(C(=O)c2csnn2)C2CC2)cc1` (stereo unspecified): the inhibition is 6.8%. For the compound `CC(c1nnc(SCC(=O)c2c(N)n(C)c(=O)n(C)c2=O)n1-c1ccc(Cl)cc1)N(C)C` (stereo unspecified), the inhibition is 2.8%. Turning to `CC1CCCCN1CCNC(=O)C1CCN(S(=O)(=O)c2cccc3cccnc23)CC1` (stereo unspecified), the inhibition is 9.7%.

As for `Cc1ccc(S(=O)c2ccc(C)cc2)cc1`, the inhibition was 4.1%. Under `O=C(CC1CCCCC1)c1c(O)c2ccccc2oc1=O` stands 5%.

Take `CCOC(=O)c1[nH]c(CSc2nnc(-c3ccncc3)n2CCOC)c(C(=O)OCC)c1C`: the inhibition is 10.1%. On to `CC1CC=C2C(C#N)=C(N)C(C#N)(C#N)C(c3cccs3)C2C1` (stereo unspecified), for which the inhibition was 8.9%. `CCc1ccc(Nc2cc(=O)n(C3CCCCC3)c(=O)[nH]2)cc1`: the inhibition is 11.3%. The value for `COc1cccc(-c2cc(C(=O)NCc3ccc(Cl)cc3)no2)c1` was 8.1%; that for `COc1ccc(S(=O)(=O)N2C3CCC2CC(NC(=O)C2CC2)C3)cc1` (stereo unspecified) was 2%; that for `Nc1nc(CN2CCN(Cc3ccc4c(c3)OCO4)CC2)nc(Nc2ccccc2)n1` was 12.3%. Take `CC1(C)NC(=O)N(CC(O)COc2ccc(N3C(=O)c4ccccc4C3=O)cc2)C1=O` (stereo unspecified): the inhibition is 8.6%. With `COc1ccc(N2C(=O)CSC2c2ccc3c(c2)OCO3)cc1` (stereo unspecified), the inhibition is 13.6%.

On to `CC(C)NS(=O)(=O)c1ccc(OCC(N)=O)c(Cl)c1`, for which the inhibition is 9.1%. `Cc1cccc(NC(=O)CC(C)(C)C)c1`: the inhibition is 8.8%. On to `Cc1nc(CSc2nnc3scc(-c4ccccc4)n23)cs1`, for which the inhibition is 6.4%. `CCCCCN=C(C)c1c(O)c2ccccc2oc1=O`: the inhibition was 7.3%.

For the compound `CNc1oc(Cc2ccccc2)nc1S(=O)(=O)c1ccccc1`, the inhibition is 9.1%. Regarding `COC(=O)Nc1sc2c(c1C(N)=O)CCCCCC2`, the inhibition was 15.8%.

(Values after PubChem BioAssay AID518 (Sanford-Burnham Center for Chemical Genomics, 2006).)
